Assay in all cases: DAPPL (digital affinity profiling via proximity ligation, sequencing); 10 mM Tris-HCl pH 7.5, 50 mM NaCl, 1 mM DTT, 4% glycerol, room temperature, 30 min; GST-TFs on glutathione beads, 16-mer random dsDNA library, 0.1% formaldehyde crosslink after washing; high values mean tight binding
Conditions in all cases: protein: recombinant; tags: N-terminal GST; dsDNA, one strand shown

One test concerns the target T1, FLI1 (Homo sapiens, UniProt Q01543 1-452).
T1 sequence: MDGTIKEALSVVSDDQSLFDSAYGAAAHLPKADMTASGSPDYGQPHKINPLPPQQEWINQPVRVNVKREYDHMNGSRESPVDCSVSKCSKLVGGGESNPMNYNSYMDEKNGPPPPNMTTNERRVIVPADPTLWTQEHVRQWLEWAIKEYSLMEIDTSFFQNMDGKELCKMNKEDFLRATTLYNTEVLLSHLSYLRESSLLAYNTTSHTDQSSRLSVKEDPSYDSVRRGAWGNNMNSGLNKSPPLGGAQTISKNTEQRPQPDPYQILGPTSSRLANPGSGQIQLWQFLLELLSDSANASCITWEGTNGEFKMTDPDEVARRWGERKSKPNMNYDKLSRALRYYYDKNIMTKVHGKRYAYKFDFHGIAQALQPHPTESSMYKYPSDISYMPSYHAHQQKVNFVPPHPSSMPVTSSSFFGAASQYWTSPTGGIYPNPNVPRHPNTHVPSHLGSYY
The procedure, abridged: (§1)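 After expression in yeast as GST fusions, human transcription factors were bound to glutathione beads, DNA-barcoded and mixed with a tag-only sample. The pools were incubated with 200 nmole of a 16-mer random double-stranded DNA library in Tris/NaCl/DTT/glycerol buffer (30 min, room temperature), washed and crosslinked with 0.1% formaldehyde. Proximity ligation with BsaI/T4 ligase ran for 1 h at 37 °C, before PCR amplification and sequencing on an Illumina NextSeq500. Binding signal is a hexamer's read frequency for a factor divided by its frequency for the tag-only sample.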

For a further test, the target named is T2, ELK1 (Homo sapiens, UniProt P19419 1-428).
T2 sequence: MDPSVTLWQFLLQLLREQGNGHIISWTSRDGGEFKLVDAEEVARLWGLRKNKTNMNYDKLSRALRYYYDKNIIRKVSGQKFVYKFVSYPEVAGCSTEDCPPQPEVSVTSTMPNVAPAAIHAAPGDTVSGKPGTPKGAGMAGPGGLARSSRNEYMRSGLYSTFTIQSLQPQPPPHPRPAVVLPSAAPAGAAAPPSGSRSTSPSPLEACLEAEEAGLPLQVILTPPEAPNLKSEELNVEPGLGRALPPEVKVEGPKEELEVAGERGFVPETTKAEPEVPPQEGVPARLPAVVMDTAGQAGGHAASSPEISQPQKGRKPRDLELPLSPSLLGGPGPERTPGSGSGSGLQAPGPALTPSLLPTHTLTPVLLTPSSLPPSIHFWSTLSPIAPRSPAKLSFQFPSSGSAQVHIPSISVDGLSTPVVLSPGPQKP
The method in brief: as §1

A further test has as its target T3, GABPA (Homo sapiens, UniProt Q06546 1-454).
T3 sequence: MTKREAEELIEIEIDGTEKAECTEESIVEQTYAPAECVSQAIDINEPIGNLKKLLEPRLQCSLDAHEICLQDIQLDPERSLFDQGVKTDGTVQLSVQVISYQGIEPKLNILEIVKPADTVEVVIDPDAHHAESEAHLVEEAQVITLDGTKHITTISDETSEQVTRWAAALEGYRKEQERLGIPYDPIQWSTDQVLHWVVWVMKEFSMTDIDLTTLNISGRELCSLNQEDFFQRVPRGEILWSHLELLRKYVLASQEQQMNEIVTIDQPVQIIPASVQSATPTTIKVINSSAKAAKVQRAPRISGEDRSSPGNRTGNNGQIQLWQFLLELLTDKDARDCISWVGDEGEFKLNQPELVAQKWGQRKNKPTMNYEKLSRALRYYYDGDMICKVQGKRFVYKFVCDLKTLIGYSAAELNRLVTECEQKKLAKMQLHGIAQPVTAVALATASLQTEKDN
The procedure, abridged: as §1

The target of the next test is T4, ERG (Homo sapiens, UniProt P11308 1-479).
T4 sequence: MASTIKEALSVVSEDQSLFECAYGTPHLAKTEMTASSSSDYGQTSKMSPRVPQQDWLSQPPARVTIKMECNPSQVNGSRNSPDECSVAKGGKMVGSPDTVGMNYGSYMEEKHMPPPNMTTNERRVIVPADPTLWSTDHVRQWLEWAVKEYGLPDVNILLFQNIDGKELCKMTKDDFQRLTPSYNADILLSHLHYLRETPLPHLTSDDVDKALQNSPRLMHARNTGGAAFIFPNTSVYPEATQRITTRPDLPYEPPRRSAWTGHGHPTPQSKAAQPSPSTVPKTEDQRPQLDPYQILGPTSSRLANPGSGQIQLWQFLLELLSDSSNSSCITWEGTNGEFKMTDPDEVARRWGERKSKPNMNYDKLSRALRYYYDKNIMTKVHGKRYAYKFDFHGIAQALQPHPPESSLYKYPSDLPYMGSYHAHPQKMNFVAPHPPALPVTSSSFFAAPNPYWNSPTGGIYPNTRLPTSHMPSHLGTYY
The method in brief:
as §1

The target in the next test is ELF1 (Homo sapiens, UniProt P32519 1-619). The method in brief: as §1
ELF1, sequence (P32519 whole entry): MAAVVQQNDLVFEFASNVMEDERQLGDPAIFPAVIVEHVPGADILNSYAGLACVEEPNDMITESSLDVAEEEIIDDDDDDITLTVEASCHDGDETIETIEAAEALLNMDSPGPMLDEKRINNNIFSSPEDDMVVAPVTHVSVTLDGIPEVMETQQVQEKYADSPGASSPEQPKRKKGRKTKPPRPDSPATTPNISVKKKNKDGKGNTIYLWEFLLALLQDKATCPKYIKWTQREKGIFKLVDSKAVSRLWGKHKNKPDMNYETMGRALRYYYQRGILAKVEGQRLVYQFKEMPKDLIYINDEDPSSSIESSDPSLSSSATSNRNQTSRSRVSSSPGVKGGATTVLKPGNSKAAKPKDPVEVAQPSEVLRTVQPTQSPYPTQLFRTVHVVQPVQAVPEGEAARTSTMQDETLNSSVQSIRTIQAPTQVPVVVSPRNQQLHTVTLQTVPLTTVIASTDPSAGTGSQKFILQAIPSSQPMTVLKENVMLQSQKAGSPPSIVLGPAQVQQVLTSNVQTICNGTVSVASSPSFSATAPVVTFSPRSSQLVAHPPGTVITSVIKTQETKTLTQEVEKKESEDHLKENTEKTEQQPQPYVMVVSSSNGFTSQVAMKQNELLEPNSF
For another test, the target named is SPI1 (Homo sapiens, UniProt P17947 1-270). The method in brief: as §1
The target of the next test is SPIB (Homo sapiens, UniProt Q01892 1-262). The procedure, abridged: as §1
SPIB, sequence (Q01892 whole entry): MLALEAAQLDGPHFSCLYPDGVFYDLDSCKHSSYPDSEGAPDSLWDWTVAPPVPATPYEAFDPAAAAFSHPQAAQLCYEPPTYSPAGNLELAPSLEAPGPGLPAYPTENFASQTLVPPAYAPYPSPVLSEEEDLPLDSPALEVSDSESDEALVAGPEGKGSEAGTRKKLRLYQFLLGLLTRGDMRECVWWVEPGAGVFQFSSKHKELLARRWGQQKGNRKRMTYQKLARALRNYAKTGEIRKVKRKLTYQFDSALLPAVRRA
The target in a further test is T5, ELK3 (Homo sapiens, UniProt P41970 1-407).
T5 sequence: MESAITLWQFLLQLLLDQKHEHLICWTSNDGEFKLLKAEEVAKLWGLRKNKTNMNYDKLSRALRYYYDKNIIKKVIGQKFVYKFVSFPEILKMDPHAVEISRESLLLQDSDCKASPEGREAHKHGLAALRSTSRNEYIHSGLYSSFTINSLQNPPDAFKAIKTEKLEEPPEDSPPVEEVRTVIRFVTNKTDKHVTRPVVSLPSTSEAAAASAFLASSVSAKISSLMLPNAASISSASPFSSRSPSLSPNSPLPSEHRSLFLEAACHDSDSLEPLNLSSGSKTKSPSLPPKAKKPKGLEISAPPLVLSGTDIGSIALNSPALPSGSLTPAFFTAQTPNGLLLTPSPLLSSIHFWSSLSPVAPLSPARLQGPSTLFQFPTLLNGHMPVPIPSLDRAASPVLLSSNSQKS
The procedure, abridged:
as §1

In another test the target is T6, FEV (Homo sapiens, UniProt Q99581 1-238).
T6 sequence: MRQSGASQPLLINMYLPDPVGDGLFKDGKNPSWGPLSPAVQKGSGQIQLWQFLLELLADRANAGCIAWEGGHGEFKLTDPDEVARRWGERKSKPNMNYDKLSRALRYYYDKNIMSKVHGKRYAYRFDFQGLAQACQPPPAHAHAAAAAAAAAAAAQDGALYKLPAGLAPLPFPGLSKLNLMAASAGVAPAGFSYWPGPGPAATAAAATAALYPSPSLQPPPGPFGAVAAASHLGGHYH
The method in brief: as §1

The next test deals with ETV5 (Homo sapiens, UniProt P41161 1-510). The method in brief:
as §1

For a further test, the target named is T7, SPIC (Homo sapiens, UniProt Q8N5J4 1-248).
T7 sequence: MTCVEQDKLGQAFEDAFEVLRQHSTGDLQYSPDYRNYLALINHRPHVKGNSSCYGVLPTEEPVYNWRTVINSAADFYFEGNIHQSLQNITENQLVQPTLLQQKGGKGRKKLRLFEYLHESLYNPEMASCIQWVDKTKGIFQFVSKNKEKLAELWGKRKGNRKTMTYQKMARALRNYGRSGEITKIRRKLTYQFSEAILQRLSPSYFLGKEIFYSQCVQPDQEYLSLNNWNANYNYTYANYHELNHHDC
The procedure, abridged:
as §1

For another test, the target named is ELF4 (Homo sapiens, UniProt Q99607 1-663). The method in brief:
as §1

Another test concerns the target ETV1 (Homo sapiens, UniProt P50549 1-477). The method in brief: as §1
For another test, the target named is T8, ERF (Homo sapiens, UniProt P50548 1-548).
T8 sequence: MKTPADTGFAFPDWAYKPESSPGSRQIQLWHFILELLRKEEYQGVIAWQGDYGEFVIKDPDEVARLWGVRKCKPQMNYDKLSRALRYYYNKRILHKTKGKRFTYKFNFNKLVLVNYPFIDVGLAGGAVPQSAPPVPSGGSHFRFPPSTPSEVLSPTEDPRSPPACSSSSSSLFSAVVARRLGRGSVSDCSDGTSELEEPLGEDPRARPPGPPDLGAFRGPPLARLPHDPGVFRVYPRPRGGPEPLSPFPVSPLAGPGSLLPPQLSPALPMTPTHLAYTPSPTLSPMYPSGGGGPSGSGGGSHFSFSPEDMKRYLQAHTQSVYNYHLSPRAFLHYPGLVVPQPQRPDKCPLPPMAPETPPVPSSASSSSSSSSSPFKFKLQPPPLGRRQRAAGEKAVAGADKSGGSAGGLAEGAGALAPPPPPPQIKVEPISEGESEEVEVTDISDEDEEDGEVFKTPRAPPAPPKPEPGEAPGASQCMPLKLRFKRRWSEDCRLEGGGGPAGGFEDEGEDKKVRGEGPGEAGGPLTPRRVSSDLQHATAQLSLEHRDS
The procedure, abridged: as §1

For a further test, the target named is T9, ETV3L (Homo sapiens, UniProt Q6ZN32 1-361).
T9 sequence: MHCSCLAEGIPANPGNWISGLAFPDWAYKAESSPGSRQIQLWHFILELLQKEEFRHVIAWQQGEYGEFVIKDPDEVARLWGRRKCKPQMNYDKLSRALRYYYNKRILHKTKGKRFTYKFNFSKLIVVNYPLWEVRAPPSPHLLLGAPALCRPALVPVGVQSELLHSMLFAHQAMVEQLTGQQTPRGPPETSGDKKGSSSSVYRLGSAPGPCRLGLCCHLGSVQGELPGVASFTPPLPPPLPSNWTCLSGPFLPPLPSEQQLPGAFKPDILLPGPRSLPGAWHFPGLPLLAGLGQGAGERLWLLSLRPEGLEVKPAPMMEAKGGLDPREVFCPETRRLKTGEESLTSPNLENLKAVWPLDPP
The procedure, abridged:
as §1

The target of another test is T10, ETS2 (Homo sapiens, UniProt P15036 1-469).
T10 sequence: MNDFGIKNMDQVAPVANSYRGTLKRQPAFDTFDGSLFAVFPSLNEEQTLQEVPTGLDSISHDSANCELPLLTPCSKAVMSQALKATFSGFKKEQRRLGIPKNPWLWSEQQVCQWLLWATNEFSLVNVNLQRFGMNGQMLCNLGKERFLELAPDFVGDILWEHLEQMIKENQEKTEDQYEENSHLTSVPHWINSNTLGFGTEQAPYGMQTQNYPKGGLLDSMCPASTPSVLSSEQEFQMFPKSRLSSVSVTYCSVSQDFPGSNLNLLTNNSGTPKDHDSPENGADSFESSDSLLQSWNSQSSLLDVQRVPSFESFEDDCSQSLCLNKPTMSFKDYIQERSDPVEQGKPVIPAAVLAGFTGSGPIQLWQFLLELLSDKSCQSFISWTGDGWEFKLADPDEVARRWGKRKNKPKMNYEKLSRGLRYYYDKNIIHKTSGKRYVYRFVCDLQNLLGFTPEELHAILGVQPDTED
The method in brief: as §1

A further test concerns the target T11, ELF5 (Homo sapiens, UniProt Q9UKW6-2 1-255).
T11 sequence: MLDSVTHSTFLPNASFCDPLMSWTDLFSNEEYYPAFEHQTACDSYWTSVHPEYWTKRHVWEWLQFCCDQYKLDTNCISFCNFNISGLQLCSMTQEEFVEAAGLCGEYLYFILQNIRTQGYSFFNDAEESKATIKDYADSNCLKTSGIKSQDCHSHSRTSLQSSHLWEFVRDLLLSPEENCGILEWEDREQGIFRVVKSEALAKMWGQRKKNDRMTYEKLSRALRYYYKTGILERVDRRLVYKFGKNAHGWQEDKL
The method in brief:
as §1

The target of the next test is T12, ETV3 (Homo sapiens, UniProt P41162-2 1-143).
T12 sequence: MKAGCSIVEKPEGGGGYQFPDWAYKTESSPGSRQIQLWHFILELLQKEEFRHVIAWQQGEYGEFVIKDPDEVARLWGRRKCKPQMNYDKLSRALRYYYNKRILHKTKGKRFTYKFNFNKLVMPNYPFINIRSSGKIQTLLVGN
The method in brief: as §1

In a further test the target is ETV6 (Homo sapiens, UniProt P41212 1-452). The procedure, abridged:
as §1

ELF4, sequence (Q99607 whole entry): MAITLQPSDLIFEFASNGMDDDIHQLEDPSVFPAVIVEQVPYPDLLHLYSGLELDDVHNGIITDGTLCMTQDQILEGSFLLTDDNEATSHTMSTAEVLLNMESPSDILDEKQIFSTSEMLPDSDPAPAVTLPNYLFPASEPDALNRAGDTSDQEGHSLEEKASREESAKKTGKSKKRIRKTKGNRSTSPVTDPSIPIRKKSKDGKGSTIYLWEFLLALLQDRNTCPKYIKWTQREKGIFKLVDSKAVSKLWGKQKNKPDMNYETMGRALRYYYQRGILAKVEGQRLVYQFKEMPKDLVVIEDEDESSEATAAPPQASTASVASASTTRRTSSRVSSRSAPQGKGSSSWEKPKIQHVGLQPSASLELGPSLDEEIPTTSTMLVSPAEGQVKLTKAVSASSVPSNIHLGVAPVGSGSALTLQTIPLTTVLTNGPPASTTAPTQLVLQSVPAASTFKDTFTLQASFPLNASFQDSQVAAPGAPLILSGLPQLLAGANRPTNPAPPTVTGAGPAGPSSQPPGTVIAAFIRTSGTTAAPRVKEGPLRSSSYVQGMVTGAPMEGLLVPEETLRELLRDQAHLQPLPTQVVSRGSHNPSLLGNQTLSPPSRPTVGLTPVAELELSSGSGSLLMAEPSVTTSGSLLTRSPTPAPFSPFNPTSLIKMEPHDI
ETV1, sequence (P50549 whole entry): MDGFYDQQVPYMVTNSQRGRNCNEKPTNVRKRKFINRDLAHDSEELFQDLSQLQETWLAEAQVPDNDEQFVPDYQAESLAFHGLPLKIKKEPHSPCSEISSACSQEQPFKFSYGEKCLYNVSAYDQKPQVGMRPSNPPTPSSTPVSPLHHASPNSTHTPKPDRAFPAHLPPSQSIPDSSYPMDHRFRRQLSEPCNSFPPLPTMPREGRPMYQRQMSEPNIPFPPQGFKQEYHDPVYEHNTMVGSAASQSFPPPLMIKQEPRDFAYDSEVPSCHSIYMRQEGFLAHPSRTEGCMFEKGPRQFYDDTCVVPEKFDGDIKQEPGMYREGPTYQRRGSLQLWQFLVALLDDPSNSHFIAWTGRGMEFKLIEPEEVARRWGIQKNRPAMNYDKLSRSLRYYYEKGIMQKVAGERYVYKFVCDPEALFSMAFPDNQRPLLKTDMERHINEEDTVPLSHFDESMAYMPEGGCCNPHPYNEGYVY
ETV6, sequence (P41212 whole entry): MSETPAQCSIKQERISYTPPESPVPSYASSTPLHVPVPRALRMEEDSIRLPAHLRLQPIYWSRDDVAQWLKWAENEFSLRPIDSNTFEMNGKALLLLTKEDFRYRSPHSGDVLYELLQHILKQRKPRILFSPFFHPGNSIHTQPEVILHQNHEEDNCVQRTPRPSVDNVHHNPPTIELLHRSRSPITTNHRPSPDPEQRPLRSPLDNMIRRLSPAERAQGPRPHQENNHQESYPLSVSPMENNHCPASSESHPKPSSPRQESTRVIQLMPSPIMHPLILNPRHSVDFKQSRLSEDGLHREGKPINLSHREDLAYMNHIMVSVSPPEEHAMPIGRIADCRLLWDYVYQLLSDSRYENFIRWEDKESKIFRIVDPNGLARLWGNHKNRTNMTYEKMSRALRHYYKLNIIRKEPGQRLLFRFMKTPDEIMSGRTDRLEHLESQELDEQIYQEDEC
ETV5, sequence (P41161 whole entry): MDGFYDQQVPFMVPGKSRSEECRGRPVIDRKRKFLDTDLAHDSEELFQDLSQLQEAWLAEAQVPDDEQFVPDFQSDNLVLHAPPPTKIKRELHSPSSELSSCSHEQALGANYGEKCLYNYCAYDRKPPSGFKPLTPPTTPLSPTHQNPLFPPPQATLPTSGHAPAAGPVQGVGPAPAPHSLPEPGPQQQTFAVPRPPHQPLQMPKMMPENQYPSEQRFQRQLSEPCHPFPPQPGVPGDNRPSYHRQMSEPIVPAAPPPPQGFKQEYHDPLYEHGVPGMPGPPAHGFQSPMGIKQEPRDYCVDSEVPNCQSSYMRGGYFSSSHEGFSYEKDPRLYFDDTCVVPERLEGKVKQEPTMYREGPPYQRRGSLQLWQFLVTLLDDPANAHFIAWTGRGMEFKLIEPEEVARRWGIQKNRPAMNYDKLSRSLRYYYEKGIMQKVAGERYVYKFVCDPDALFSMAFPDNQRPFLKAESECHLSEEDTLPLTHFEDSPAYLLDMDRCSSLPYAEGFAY

As for CATCGC, the binding signal was 1.08 fold enrichment (6-mer frequency, TF over GST control) with FLI1; 1.13 fold enrichment (6-mer frequency, TF over GST control) with ELK1; 1.13 fold enrichment (6-mer frequency, TF over GST control) with GABPA; 1.06 fold enrichment (6-mer frequency, TF over GST control) in the test with ERG; 1.06 fold enrichment (6-mer frequency, TF over GST control) in the test with ELF1; 1.06 fold enrichment (6-mer frequency, TF over GST control) with SPI1. The binding signal with SPIB was 1.1 fold enrichment (6-mer frequency, TF over GST control); in the test with ELK3 it was 1.23 fold enrichment (6-mer frequency, TF over GST control); with FEV it was 1.07 fold enrichment (6-mer frequency, TF over GST control); with ETV5, 1.04 fold enrichment (6-mer frequency, TF over GST control); with SPIC, 1.03 fold enrichment (6-mer frequency, TF over GST control); with ELF4, 1.13 fold enrichment (6-mer frequency, TF over GST control). The binding signal is 1.06 fold enrichment (6-mer frequency, TF over GST control) in the test with ETV1; 1.06 fold enrichment (6-mer frequency, TF over GST control) with ERF; 1.21 fold enrichment (6-mer frequency, TF over GST control) in the test with ETV3L; 1.14 fold enrichment (6-mer frequency, TF over GST control) with ETS2; 1.03 fold enrichment (6-mer frequency, TF over GST control) with ELF5; 1.1 fold enrichment (6-mer frequency, TF over GST control) with ETV3. The binding signal with ETV6 is 1.02 fold enrichment (6-mer frequency, TF over GST control).

For the origin of these results see article PMC7862700, “An all-to-all approach to the identification of sequence-specific readers for epigenetic DNA modifications on cytosine”.
